These results are taken from ChEMBL document CHEMBL3988442, “University of Dundee, Small-Polar-MMV Screening Library” (2021).

Set-up in all cases: scale not given: direction of the effect not stated beside the values
For experiment [1], the target named is Protein translocase subunit SecA (Escherichia coli (strain K12)) (UniProt P10408). Put plainly: Assay to Identify E. coli SecA ATPase Inhibitors. It is filed as functional. Particulars: 30 µM.
Experiment [2] concerns the target T1, Ubiquitin-activating enzyme e1, putative (Leishmania donovani (strain BPK282A1)) (UniProt E9BSI1).
T1 sequence (whole entry): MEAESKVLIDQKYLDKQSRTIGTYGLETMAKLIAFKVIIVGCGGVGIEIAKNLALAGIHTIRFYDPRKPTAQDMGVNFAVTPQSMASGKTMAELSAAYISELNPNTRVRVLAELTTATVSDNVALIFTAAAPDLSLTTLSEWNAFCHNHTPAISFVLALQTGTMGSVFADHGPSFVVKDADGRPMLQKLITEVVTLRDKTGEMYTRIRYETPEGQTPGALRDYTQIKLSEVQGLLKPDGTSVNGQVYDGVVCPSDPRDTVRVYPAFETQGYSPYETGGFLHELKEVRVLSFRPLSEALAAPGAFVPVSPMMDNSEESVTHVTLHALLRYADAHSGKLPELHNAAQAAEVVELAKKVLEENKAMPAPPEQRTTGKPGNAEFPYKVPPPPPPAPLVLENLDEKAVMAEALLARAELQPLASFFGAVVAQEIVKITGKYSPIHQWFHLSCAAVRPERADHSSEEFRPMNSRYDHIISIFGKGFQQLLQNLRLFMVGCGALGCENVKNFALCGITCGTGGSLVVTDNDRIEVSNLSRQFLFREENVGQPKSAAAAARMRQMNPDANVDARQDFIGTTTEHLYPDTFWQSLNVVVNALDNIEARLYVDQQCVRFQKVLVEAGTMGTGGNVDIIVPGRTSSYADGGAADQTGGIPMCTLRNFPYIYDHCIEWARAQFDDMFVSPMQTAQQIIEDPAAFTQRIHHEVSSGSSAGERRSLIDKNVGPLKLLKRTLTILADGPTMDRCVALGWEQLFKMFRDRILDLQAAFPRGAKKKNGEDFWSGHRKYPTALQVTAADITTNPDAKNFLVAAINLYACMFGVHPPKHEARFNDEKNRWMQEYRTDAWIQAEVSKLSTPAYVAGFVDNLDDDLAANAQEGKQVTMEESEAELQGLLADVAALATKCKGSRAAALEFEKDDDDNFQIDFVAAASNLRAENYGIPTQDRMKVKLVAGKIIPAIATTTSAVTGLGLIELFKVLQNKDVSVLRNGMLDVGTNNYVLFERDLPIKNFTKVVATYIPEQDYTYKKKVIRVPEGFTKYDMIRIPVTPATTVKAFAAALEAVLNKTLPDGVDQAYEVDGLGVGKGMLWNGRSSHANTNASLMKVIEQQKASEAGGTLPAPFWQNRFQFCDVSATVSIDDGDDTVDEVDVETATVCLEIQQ
Kind of experiment: Leishmania donovani Ubiquitin Activating Enzyme (LdE1). It is filed as functional. The following applies: 30 µM.

Experiment [3] concerns the target AMP-activated protein kinase, AMPK (Homo sapiens) (UniProt P54646+O43741+P54619+Q9UGJ0+Q9Y478+Q13131+Q9UGI9). Kind of experiment: AMP-dependent Kinase enzyme assay. An in vitro enzyme assay that detects ADP turnover that is directly proportional to AMPK activity. This uses naive AMPK that is activated during the assay with MK-8722. It is filed as functional. The following applies: 30 µM.

For experiment [4], the target named is Sialic acid-binding Ig-like lectin 9 (Homo sapiens) (UniProt Q9Y336). Kind of experiment: Hs-Siglec9 ALPHAscreen SOP 20170721. Particulars: 10 µM. (In general: Alpha assays give light when donor and acceptor beads are brought close together.)
Sequence of Sialic acid-binding Ig-like lectin 9 (Homo sapiens) (Q9Y336 whole entry): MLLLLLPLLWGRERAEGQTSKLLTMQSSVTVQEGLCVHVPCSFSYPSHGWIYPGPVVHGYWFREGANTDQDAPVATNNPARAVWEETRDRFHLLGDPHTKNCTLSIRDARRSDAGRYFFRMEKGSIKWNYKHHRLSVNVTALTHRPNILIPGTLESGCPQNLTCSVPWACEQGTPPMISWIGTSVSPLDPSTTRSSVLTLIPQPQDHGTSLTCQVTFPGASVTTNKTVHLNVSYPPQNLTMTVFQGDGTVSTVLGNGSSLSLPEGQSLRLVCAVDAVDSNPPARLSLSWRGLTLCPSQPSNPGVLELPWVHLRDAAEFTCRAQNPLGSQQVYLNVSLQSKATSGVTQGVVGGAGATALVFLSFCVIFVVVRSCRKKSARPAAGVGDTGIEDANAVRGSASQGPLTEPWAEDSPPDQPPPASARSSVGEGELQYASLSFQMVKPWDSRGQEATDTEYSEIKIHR
Experiment [5] relates to Trypanosoma cruzi. Kind of experiment: Trypanosoma cruzi phosphomannomutase and mannose-1-phosphate guanylyltransferase assay. It is filed as functional. Particulars: 10 µM.
Experiment [6] addresses T2, Arginase-2, mitochondrial (Homo sapiens) (UniProt P78540).
T2 sequence (whole entry): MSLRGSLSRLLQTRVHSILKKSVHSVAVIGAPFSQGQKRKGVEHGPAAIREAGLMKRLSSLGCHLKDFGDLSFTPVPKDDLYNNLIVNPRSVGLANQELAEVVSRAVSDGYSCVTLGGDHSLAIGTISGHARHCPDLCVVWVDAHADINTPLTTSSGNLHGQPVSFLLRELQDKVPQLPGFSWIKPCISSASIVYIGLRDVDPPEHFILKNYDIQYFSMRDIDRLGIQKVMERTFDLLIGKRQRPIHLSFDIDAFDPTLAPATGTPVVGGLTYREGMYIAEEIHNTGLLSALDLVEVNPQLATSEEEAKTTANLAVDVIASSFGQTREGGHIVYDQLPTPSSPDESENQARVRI
Kind of experiment: in vitro enzyme assay to detect the production of urea directly proportional to the activity of Arginase II. Further: in the data most compounds retested in dose-response had high values. Format: functional. The following applies: 33.3 µM.

The target in experiment [7] is T3, Proteasome subunit beta (Trypanosoma cruzi) (UniProt O96673).
T3 sequence (whole entry): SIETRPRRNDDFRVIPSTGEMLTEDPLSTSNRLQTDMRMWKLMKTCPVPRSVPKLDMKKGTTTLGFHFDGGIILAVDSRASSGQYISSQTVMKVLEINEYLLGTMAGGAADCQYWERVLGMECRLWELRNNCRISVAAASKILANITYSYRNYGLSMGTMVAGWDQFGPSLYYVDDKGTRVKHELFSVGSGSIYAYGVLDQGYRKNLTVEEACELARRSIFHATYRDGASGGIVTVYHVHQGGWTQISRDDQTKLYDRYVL
Put plainly: Trypanosoma cruzi proteasome chymotrypsin-like activity (TcProtChymo) assay. Further: in the data most compounds retested in dose-response had high values. It is filed as functional. The following applies: 9.37 µM.

Experiment [8] is filed under the species Homo sapiens. Kind of experiment: To identify inhibition of the IFN signalling (Jak-Stat) pathway via expression of an eGFP reporter gene under the control of an IFN-stimulated response element (ISRE) containing MxA promoter. Particulars: 30 µM. It is filed as functional. (In a reporter assay the amount or activity of a reporter protein is the signal.)
Experiment [9] concerns the target T4, Tyrosyl-tRNA synthetase, putative (Trypanosoma cruzi (strain CL Brener)) (UniProt Q4DSP6).
T4 sequence (whole entry): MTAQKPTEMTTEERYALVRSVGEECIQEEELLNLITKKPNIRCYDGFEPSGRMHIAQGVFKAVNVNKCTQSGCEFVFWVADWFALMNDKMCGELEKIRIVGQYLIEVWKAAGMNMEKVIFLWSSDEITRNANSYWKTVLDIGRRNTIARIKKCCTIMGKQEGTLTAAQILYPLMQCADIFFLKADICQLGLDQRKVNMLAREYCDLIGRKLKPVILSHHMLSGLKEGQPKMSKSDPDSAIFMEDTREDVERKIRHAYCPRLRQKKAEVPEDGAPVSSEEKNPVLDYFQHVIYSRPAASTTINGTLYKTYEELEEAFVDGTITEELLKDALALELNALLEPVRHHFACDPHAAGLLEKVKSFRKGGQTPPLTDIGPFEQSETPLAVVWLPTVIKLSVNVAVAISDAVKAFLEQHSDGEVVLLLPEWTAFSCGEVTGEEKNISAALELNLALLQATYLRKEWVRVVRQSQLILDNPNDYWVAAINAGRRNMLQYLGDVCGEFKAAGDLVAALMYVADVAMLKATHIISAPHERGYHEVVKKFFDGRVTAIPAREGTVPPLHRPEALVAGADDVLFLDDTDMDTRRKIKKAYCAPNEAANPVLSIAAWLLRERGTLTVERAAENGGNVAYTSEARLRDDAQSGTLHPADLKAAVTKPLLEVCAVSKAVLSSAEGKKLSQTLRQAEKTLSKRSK
Put plainly: Trypanosoma cruzi tyrosyl tRNA synthetase (TcYRS) _High Tyrosine SOP. Further: in the data most compounds retested in dose-response had high values. Format: functional. Particulars: 30 µM.

Experiment [10] has as its target T4, Tyrosyl-tRNA synthetase, putative (Trypanosoma cruzi (strain CL Brener)). Put plainly: Trypanosoma cruzi tyrosyl tRNA synthetase (TcYRS) SOP. It is filed as functional. Particulars: 30 µM.
In experiment [11] the target is Chromo domain-containing protein 1 (Saccharomyces cerevisiae (strain ATCC 204508 / S288c) (Baker's yeast)) (UniProt P32657). Put plainly: ScCHD-1 Enzyme Inhibition Assay. Further: in the data most compounds retested in dose-response had high values. Format: functional. The following applies: 30 µM.
Sequence of Chromo domain-containing protein 1 (Saccharomyces cerevisiae (strain ATCC 204508 / S288c) (Baker's yeast)) (P32657 whole entry, the tested form may be a part): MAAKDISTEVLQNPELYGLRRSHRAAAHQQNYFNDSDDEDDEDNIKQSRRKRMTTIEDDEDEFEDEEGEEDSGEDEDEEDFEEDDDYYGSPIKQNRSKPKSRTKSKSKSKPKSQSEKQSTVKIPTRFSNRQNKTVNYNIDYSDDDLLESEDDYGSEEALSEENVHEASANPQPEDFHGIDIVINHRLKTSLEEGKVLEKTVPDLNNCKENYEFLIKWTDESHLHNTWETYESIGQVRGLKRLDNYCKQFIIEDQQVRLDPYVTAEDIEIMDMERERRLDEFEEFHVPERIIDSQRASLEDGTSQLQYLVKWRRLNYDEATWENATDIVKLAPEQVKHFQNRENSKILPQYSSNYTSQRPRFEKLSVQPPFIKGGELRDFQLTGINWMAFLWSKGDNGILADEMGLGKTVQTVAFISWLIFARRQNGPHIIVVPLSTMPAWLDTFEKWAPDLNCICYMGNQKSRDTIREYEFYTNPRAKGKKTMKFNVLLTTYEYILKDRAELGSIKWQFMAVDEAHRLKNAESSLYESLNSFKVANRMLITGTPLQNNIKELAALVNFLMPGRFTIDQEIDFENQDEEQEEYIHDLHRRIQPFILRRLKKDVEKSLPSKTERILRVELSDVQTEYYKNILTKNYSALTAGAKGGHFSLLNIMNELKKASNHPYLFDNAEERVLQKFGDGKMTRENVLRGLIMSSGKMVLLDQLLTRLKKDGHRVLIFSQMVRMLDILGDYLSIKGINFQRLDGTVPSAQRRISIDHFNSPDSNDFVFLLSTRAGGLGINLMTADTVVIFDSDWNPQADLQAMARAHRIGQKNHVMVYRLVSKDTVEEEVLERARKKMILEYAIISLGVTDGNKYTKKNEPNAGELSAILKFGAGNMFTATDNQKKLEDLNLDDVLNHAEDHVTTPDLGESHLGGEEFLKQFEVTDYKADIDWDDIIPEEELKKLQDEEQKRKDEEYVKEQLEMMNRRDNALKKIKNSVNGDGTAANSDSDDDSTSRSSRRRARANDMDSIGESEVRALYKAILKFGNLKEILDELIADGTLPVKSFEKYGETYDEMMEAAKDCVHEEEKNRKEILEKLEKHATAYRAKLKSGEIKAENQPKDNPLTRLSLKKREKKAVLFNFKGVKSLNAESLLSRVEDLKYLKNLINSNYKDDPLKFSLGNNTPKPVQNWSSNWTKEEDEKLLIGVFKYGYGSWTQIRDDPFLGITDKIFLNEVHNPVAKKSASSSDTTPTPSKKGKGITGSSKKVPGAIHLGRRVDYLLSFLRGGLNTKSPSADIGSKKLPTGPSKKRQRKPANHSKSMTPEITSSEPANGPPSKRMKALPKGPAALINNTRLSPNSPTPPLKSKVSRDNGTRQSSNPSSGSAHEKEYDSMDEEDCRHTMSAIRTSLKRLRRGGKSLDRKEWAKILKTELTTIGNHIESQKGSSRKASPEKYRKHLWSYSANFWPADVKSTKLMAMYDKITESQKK

For some assays here: Results with a measured potency or affinity are listed apart.

Sequence of Protein translocase subunit SecA (Escherichia coli (strain K12)) (P10408 whole entry): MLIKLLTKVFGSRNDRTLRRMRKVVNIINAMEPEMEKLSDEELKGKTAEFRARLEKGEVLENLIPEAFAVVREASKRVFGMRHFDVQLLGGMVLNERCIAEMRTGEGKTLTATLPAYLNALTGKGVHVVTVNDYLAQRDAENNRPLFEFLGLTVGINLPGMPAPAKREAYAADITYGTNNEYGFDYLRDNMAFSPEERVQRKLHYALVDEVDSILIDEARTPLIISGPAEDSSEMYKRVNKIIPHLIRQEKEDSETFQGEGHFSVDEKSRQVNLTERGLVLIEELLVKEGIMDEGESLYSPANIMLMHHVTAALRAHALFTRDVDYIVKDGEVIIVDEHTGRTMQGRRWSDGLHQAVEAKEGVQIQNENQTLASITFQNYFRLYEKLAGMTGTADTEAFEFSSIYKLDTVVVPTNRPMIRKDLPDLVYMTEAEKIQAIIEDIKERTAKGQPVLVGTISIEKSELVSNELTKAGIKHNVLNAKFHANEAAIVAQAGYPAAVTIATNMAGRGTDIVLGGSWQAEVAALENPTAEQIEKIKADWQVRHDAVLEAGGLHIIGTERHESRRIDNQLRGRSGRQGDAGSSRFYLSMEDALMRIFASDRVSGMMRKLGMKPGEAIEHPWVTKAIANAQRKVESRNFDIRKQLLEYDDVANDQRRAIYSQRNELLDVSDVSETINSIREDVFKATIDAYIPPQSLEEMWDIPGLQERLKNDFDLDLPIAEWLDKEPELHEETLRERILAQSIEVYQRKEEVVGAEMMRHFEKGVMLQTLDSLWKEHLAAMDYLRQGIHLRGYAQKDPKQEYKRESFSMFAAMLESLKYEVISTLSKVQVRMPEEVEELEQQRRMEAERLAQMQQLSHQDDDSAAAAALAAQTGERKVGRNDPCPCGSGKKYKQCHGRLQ

Turning to `COC(=O)Cn1cccc(S(=O)(=O)N2CCC(C)CC2)c1=O`, the Percent Effect in experiment [1] was -2.33%; in experiment [2], 20%; in experiment [3] it was -5.59%; in experiment [4], -8.73%; in experiment [5], 2.75%; in [6] it was 92.1%. For the same compound, the Percent Effect was 14.8% in experiment [7]; 15.8% in [8]; 2.12% in experiment [9]; 10.3% in experiment [10]; -10.4% in [11].

For `CCS(=O)(=O)N1C[C@H]2CN(Cc3cccnc3)C(=O)[C@H]2C1`, the Percent Effect in experiment [1] was -1.39%; in experiment [2], 2.7%; in experiment [3], 0.503%; in [4], 1.84%; in [5], -6.25%; in [6], 0%. The Percent Effect in experiment [7] came to 10.9%; in experiment [8] it was 19.2%; in experiment [9] it was 4.95%; in experiment [10] it was 6.1%; in [11], 1.54%.

Regarding `CC(CNC(=O)c1ccc(Cl)cc1I)N1CCCC1` (stereo not given), the Percent Effect was -0.489% in [1]; -2.7% in [2]; -6.38% in experiment [3]; -1.77% in [4]; 7.53% in experiment [5]; -2.38% in experiment [6]. Besides, the Percent Effect in [7] is 27.4%; in experiment [8], -7.67%; in experiment [9], 6.88%; in [10], 12.2%; in [11] it was 51.2%.

For `Cc1cnc2n(c1=O)C(CC(=O)NCc1cc(-c3cccs3)on1)CS2` (stereo not given), the Percent Effect in [1] is -0.436%; in experiment [2] it was 20.8%; in experiment [3] it was 11.4%; in experiment [4], -23.7%; in experiment [5] it was 1.28%; in experiment [6], 5.81%. In addition, the Percent Effect in experiment [7] was 6.79%; in experiment [8], 28.9%; in [9], 2.12%; in experiment [10] it was 16.7%; in experiment [11], -11%.

With `Cc1cccc2c1cnn2CCC(=O)NCC(=O)N(C)C`, the Percent Effect was -1.87% in [1]; 1.33% in experiment [2]; 12.2% in experiment [3]; 7.1% in experiment [4]; -6.68% in [5]; -10% in [6]. Also, the Percent Effect in experiment [7] is 14.2%; in experiment [8], 3.37%; in [9], 4.23%; in [10], 7.69%; in experiment [11] it was -10.3%.

In the case of `CC(C)(C)OC(=O)N1CCCC[C@H]1C(=O)NCc1nccs1`, the Percent Effect was -0.685% in experiment [1]; 0% in experiment [2]; -2.33% in [3]; 5.11% in [4]; 5.18% in experiment [5]; 16.6% in experiment [6]. Also, the Percent Effect in [7] is 0.944%; in experiment [8], -20.1%; in experiment [9], 4.3%; in [10], 8.64%; in experiment [11] it was -4.5%.

For `CCN1CCC(NC(=O)CN2CCCCC2Cn2cc(C)cn2)CC1` (stereo not given), the Percent Effect is 3.6% in [1]; 21.5% in experiment [2]; 4.67% in experiment [3]; -0.101% in experiment [4]; -4.21% in experiment [5]; -11.4% in experiment [6]. The Percent Effect in experiment [7] is 15.3%; in experiment [8] it was 14.9%; in experiment [9], 1.04%; in experiment [10] it was -22.8%; in experiment [11] it was -23.6%.

Consider `CC1(NC(=O)Cc2csc(C(C)(C)C)n2)CCS(=O)(=O)C1` (stereo not given), for which the Percent Effect is -7.31% in [1]; 19.2% in experiment [2]; -17.7% in experiment [3]; 20.2% in experiment [4]; 9.01% in experiment [5]; 7.27% in [6]. The Percent Effect is 13.7% in experiment [7]; 17.5% in experiment [8]; 4.3% in [9]; 17.5% in experiment [10]; -4.8% in experiment [11].

Consider `CC(=O)N(Cc1noc(C2CC2)n1)C1CCN(Cc2cccnc2)C1` (stereo not given), for which the Percent Effect in experiment [1] was -2.68%; in experiment [2], 13.5%; in [3], -6.59%; in experiment [4], 0.785%; in experiment [5], -1.76%; in [6] it was -0.185%. The Percent Effect in experiment [7] is 2.51%; in [8] it was 12.5%; in experiment [9] it was 4.95%; in experiment [10], 18.3%; in experiment [11], -7.09%.

`CN(C)S(=O)(=O)N1CCC2(COCc3cnc(-c4ccccc4)nc32)C1` (stereo not given): the Percent Effect was -3.52% in experiment [1]; 13.3% in experiment [2]; 1.46% in [3]; -2.12% in experiment [4]; 4.44% in experiment [5]; -1.25% in [6]. The Percent Effect is 12.3% in experiment [7]; 12.3% in [8]; -8.33% in experiment [9]; 2.5% in [10]; -4.77% in [11].
